Where “and” joins values, the source holds several entries; their conditions need not be identical. Identical values can stand only once. Results filed as inconclusive are left out. Calls of active or inactive are those of the source. Unless noted, calls follow the shape of the dose curve; as a rule, active = well fitted curve in the direction sought with a large enough effect; inconclusive = small, poorly fitted or top-dose-only effect, or another doubt; inactive = no such curve, though single readings can be large; an effect the other way counts as inactive or inconclusive.
How the values were obtained:
[1] = qHTS assay for small molecule disruptors of the mitochondrial membrane potential - 1 hr assay (AID 651754; calls by dose curve; also: % is scaled to controls: 0 for no effect and ±100 for the full control effect; nearly all actives have a fitted effect of over 35% in size)
Summary of the method: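 In this qHTS format, a 1 hr compound treatment of HepG2 cells precedes Mito-MPS staining, and membrane potential is judged from aggregate (red) against monomer (green) fluorescence intensity.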

[2] = qHTS assay for small molecule disruptors of the mitochondrial membrane potential - 5 hr assay (AID 651755; calls by dose curve; also: % is scaled to controls: 0 for no effect and ±100 for the full control effect; nearly all actives have a fitted effect of over 40% in size)
Summary of the method: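 Seed HepG2 overnight, add compound, incubate 5 hr at 37C and 5% CO2, stain 30 min with Mito-MPS, then measure monomer (490/535 nm) and aggregate (540/590 nm) fluorescence.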

[3] = target: Tumor necrosis factor (Homo sapiens) (UniProt P01375); experiment: qHTS assay to identify small molecules that stimulate Tumor Necrosis Factor-alpha (TNF-alpha) secretion (AID 651757; active = well fitted curve in the direction sought with a large enough effect in the signal ratio; the % refers to the signal ratio; also: 0% is about no effect)
Summary of the method: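 Using 3000 THP-1 cells per well, compounds and controls were applied for 17 hrs at 37 C. Detection followed with two labeled anti-TNF-alpha antibodies (cryptate donor, XL665 acceptor) for 3 hr at room temperature, measured by TR-FRET.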

[4] = qHTS assay for environmental chemicals that activate the Aryl hydrocarbon Receptor (AhR) signaling pathway (AID 651777); details: 1A2-DRE human hepatoma cells, luciferase, 24 h; activation: hits give high values; also: % of control where 0% means no effect; nearly all actives have a fitted effect of over 15% in size
Summary of the method: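 Induction of CYP1A2 transcription through AhR is detected by luciferase in 1A2-DRE hepatoma cells. Compounds or DMSO act for 24 hr at 37 C before a 30 min One-Glo step at room temperature.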

[5] = target: Peroxisome proliferator-activated receptor alpha (Homo sapiens) (UniProt Q07869); experiment: qHTS assay for small molecule agonists of the peroxisome proliferator-activated receptor alpha (PPARalpha) signaling pathway (AID 651778); details: PathHunter PPARalpha complementation, chemiluminescence, 6 h; hits give high values; also: % of control where 0% means no effect
Summary of the method: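 Cells plated at 2,000/well and held overnight at 37 C, 5% CO2, then compound added by pin tool for 6 hr; after PathHunter detection reagent and 60 min at room temperature, chemiluminescence from enzyme complementation was read.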

[6] = target: Nuclear receptor ROR-gamma (Homo sapiens) (UniProt P51449); experiment: qHTS assay for small molecule antagonists of the retinoid-related orphan receptor gamma (ROR-gamma) signaling pathway (AID 651802);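 also: CHO cells with doxycycline-induced ROR-gamma expression; luciferase reporter luminescence driven by ROR response element; series mostly up to about 92 µM; % is scaled to controls: 0 for no effect and ±100 for the full control effect; nearly all actives have a fitted effect of over 60% in size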
Summary of the method: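 Doxycycline-induced reporter activity in engineered CHO cells (TET-inducible ROR, RORE-LUC) was measured by luminescence after 16hr compound exposure at 37C.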

[7] = qHTS assay for small molecule agonists of the antioxidant response element (ARE) signaling pathway measured by Nrf2-dependant transcriptional activity (AID 720636; active = well fitted curve in the direction sought with a large enough effect in the repeat runs; an effect the other way counts as inactive or inconclusive;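 also: HepG2 cells with an ARE-driven luciferase reporter; % of control where 0% means no effect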)
Summary of the method: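 We exposed ARE-luc HepG2 cells, seeded in assay medium with 1% dialyzed FBS and allowed 6 hr to adhere, to test compounds overnight (16 hr, 37 C) before measuring luciferase with ONE-Glo.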

[8] = qHTS assay for small molecule antagonists of the retinoid-related orphan receptor gamma (ROR-gamma) signaling pathway - cell viability counter screen (AID 720652; active = well fitted curve in the direction sought with a large enough effect in the repeat runs; an effect the other way counts as inactive or inconclusive;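 also: CHO reporter cells with doxycycline-induced ROR-gamma expression; series mostly up to about 92 µM; compound exposure lasted 16 hr before ATP read; % is scaled to controls: 0 for no effect and ±100 for the full control effect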)
Summary of the method: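 ATP-based viability readout in the ROR-gamma reporter CHO cells after 16 hr compound exposure under doxycycline induction.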

[9] = qHTS assay for small molecule agonists of the antioxidant response element (ARE) signaling pathway measured by Nrf2-dependant transcriptional activity - cell viability counter screen (AID 720653; active = well fitted curve in the direction sought with a large enough effect in the repeat runs; an effect the other way counts as inactive or inconclusive; also: % is scaled to controls: 0 for no effect and ±100 for the full control effect); details: ARE-bla HepG2 viability, CellTiter-Glo ATP luminescence, 16 h; hits give low values
Summary of the method: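 ARE-bla HepG2 cells (2,000/well) rested 5 hrs at 37C/5% CO2, then exposed to compounds in DMSO for 16 hrs. Viability was read in the same wells as intracellular ATP by luminescence, 30 min at room temperature after reagent addition.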

[10] = qHTS assay for cell viability of HEK293 cells (AID 743288); details: ATP luminescence (CellTiter-Glo), 18 h, hits give low values; also: % is scaled to controls: 0 for no effect and ±100 for the full control effect; nearly all actives have a fitted effect of over 50% in size
Summary of the method: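 Quantitative high-throughput screen: compounds were pinned onto parental HEK293 cells (2,000 per well) after a minimum 5 h settling at 37 C, incubated 18 h at 37 C, and intracellular ATP measured by luciferase luminescence.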

[11] = qHTS assay for cell viability of the p53RE-bla HCT-116 cell line (AID 743292); also: % is scaled to controls: 0 for no effect and ±100 for the full control effect; nearly all actives have a fitted effect of over 55% in size
Summary of the method: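 In this qHTS counter-screen, metabolically competent p53RE-bla HCT-116 cells were counted via their ATP content. Compounds were applied for 16 h at 37 C and luciferase-coupled luminescence was measured.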

[12] = target: Nuclear receptor subfamily 1 group I member 2 (Rattus norvegicus) (UniProt Q9R1A7); experiment: qHTS assay for small molecule activators of the rat pregnane X receptor (rPXR) signaling pathway (AID 651751; call rule not given here; also: 0% is about no effect); details: rPXR reporter cells, luciferase (One-Glo), 24 h
[13] = qHTS assay for small molecule activators of the human pregnane X receptor (PXR) signaling pathway (AID 720659; call rule not given here; also: 0% is about no effect)

Chain of Tumor necrosis factor (Homo sapiens) (P01375 whole entry, looked up): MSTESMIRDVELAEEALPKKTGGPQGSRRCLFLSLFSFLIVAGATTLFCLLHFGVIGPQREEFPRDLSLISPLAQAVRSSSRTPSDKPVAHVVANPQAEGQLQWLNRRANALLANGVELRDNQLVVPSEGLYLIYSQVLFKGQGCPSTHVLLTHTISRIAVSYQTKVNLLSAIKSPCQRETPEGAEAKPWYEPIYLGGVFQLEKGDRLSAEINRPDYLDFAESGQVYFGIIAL
Chain of Nuclear receptor ROR-gamma (Homo sapiens) (P51449 whole entry, looked up): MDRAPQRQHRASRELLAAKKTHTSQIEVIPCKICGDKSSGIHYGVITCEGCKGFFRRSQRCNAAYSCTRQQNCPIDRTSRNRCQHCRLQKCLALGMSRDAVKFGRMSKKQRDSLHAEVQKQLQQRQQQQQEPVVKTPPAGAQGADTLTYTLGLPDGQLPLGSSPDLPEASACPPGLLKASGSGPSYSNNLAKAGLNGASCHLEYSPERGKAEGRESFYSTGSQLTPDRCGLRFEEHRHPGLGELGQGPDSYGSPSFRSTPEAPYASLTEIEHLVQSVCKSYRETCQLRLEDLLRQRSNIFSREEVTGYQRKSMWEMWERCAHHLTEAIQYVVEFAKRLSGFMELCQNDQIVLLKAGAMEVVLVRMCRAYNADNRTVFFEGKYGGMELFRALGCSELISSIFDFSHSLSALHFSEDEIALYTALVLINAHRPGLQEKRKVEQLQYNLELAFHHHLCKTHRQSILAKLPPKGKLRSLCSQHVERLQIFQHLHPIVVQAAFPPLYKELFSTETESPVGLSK
Chain of Peroxisome proliferator-activated receptor alpha (Homo sapiens) (Q07869 whole entry, looked up): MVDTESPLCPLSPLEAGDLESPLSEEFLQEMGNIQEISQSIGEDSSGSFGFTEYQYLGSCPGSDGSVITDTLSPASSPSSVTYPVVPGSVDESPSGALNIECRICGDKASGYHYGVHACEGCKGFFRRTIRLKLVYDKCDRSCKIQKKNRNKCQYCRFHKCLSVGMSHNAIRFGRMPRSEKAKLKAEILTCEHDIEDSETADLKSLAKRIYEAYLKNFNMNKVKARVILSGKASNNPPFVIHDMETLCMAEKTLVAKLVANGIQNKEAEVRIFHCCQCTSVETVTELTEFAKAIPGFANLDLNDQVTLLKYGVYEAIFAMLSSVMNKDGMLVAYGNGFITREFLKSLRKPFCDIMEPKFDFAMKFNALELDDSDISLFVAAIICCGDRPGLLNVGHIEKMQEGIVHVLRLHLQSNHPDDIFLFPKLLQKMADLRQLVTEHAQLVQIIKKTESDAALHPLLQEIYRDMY
Chain of Nuclear receptor subfamily 1 group I member 2 (Rattus norvegicus) (Q9R1A7 whole entry, looked up): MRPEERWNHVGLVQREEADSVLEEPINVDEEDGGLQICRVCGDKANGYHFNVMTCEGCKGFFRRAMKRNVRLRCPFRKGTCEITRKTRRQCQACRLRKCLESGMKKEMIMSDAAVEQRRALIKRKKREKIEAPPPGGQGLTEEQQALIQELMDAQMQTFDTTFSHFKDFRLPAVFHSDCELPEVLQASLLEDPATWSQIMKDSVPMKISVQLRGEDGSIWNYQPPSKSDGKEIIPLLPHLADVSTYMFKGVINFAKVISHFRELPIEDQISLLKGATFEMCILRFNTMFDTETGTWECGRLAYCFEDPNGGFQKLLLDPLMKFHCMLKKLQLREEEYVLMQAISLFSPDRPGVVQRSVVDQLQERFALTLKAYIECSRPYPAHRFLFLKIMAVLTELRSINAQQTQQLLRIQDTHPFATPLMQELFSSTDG

Nc1cccc(S(=O)(=O)O)c1
inactive: Potency [1] | Potency [2] | Potency [3] | activation [4] -0.739% | max response [5] -1.84% | Potency [6] | outcome [7] | Potency [8] | max response [9] 8.17% | max response [10] 0.367% | Potency [11] | max response [12] 7.17%

CC(=O)CC(C)C
inactive: Potency [1] | Potency [2] | Potency [3] | activation [4] -0.041% | max response [5] -2.67% | Potency [6] | outcome [7] | Potency [8] | max response [10] -6.25% | Potency [11] | max response [12] -2.17% | outcome [13]

C[C@@H]1CC2(OC[C@]3(C)O[C@H]23)O[C@H]2C[C@@]3(C)[C@@H]4CC[C@H]5C(C)(C)C(O[C@@H]6OC[C@@H](O)[C@H](O)[C@H]6O)CC[C@@]56C[C@@]46CC[C@]3(C)[C@@H]12 (some centres undefined)
inactive: Potency [1] | Potency [2] | Potency [3] | activation [4] -1.5% | max response [5] 0.712% | Potency [6] | outcome [7] | Potency [8] | max response [9] -3.07% | Potency [11] | max response [12] 2.43% | outcome [13]

CCOc1cccc(N)c1
inactive: Potency [1] | Potency [2] | Potency [3] | activation [4] 1.67% | max response [5] 0.865% | Potency [6] | outcome [7] | max response [9] -7.78% | max response [10] 5.75% | Potency [11] | max response [12] -4.44% | outcome [13]

Cc1cccc2cccnc12
inactive: Potency [1] | Potency [2] | Potency [3] | activation [4] -0.26% | max response [5] 3.59% | Potency [6] | outcome [7] | max response [9] -7.04% | Potency [11] | max response [12] -0.272% | outcome [13]

c1ccc(Nc2ccccc2)cc1
inactive: Potency [1] | Potency [2] | Potency [3] | activation [4] 0.217% and 3.92% | Potency [6] | Potency [8] | max response [10] -6.24% and -7.97% | Potency [11] | max response [12] 1.12% and -1.15% | outcome [13]

CC(=O)Nc1ccc(C)cc1
inactive: Potency [1] | Potency [2] | Potency [3] | activation [4] -0.295% | max response [5] -1.18% | Potency [6] | Potency [8] | max response [9] 2.3% | max response [10] -2.69% | Potency [11] | max response [12] -0.0412% | outcome [13]

Nc1ccccc1S(=O)(=O)O
inactive: Potency [1] | Potency [2] | Potency [3] | activation [4] -0.162% | max response [5] -3.61% | Potency [6] | max response [9] -0.944% | max response [10] -1.86% | Potency [11] | max response [12] -0.431% | outcome [13]

CC(C)C(C)C
inactive: Potency [1] | Potency [2] | Potency [3] | activation [4] 1.04% | Potency [6] | outcome [7] | Potency [8] | max response [9] -1.72% | max response [10] 2.97% | Potency [11] | max response [12] 9.63% | outcome [13]

O=[N+]([O-])c1ccc(Cl)cc1Cl
inactive: Potency [1] | Potency [2] | Potency [3] | activation [4] -1.71% | Potency [6] | outcome [7] | max response [10] 0.0931% | Potency [11] | max response [12] -0.131% | outcome [13]

Cc1cccc2ccccc12
inactive: Potency [1] | Potency [2] | Potency [3] | activation [4] -0.124% | max response [5] -1.89% | Potency [6] | Potency [8] | max response [9] -3.61% | max response [10] 1.12% | Potency [11] | max response [12] 3.98% | outcome [13]

COc1ccccc1[N+](=O)[O-]
inactive: Potency [1] | Potency [2] | Potency [3] | activation [4] 0.316% and 0.0004% | Potency [6] | outcome [7] | Potency [8] | max response [9] -18.6% and -4.26% | max response [10] -1.85% and -1.91% | Potency [11] | max response [12] 1.11% and 2.57% | outcome [13]

CCOCCO
inactive: Potency [1] | Potency [2] | Potency [3] | activation [4] -0.327% | max response [5] -5.75% | Potency [6] | Potency [8] | max response [9] 10.2% | Potency [11] | max response [12] -4.11% | outcome [13]

CN(C)CCCNCCCN
inactive: Potency [1] | Potency [2] | Potency [3] | activation [4] 0.0352% | max response [5] -2.56% | Potency [6] | Potency [8] | max response [9] -2.03% | max response [10] -0.667% | max response [12] -0.438% | outcome [13]

CC/C=C/C#N
inactive: Potency [1] | Potency [2] | Potency [3] | activation [4] -1.16% | max response [5] 9.19% | outcome [7] | Potency [8] | max response [9] 1.63% | max response [10] 5.67% | max response [12] 1.47% | outcome [13]

CCCCC(C=O)CC (centres undefined)
inactive: Potency [1] | Potency [2] | Potency [3] | activation [4] 0.316% | max response [5] -5.44% | Potency [6] | max response [9] 4.13% | max response [10] -9.34% | Potency [11] | max response [12] -0.0559% | outcome [13]

BrC(Br)C(Br)Br
inactive: Potency [1] | Potency [2] | Potency [3] | activation [4] -0.0804% | Potency [6] | outcome [7] | Potency [8] | max response [9] 0.416% | max response [10] 6.64% | Potency [11] | max response [12] 0.617% | outcome [13]
